# From the supplement of paper PMC4466140
# Legend:
# Experiment in all cases: SPOT peptide array binding signal intensity (averaged, normalized) (arbitrary units (background-subtracted, floor 0; scale differs between SH3 domains)); higher = stronger binding of the SH3 domain to the peptide
# AgAbp1 = target: AgAbp1
# Protocol: (§1)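 GST-tagged SH3 domains from S. cerevisiae (Sc), A. gossypii (Ag), C. albicans (Ca) and S. pombe (Sp) were incubated at 10 ug/ml overnight at 4 C on cellulose SPOT membranes carrying 292 synthetic 15-mer peptides mined from the S. cerevisiae proteome (cysteines replaced by serines). Binding was detected with anti-GST antibody, HRP secondary and chemiluminescence, quantified with Genespotter, and reported as normalized spot intensities averaged over biological replicates.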
# AgBbc1 = target: AgBbc1
# Protocol: as §1
# AgBem1-D1 = target: AgBem1-D1
# Protocol: as §1
# AgBzz1-D1 = target: AgBzz1-D1
# Protocol: as §1
# AgBzz1-D2 = target: AgBzz1-D2
# Protocol: as §1
# AgCyk3 = target: AgCyk3
# Protocol: as §1
# AgFus1 = target: AgFus1
# Protocol: as §1
# AgHof1 = target: AgHof1
# Protocol: as §1
# AgHse1 = target: AgHse1
# Protocol: as §1
# AgLsb1 = target: AgLsb1
# Protocol: as §1
# AgLsb4 = target: AgLsb4
# Protocol: as §1
# AgMyo5 = target: AgMyo5
# Protocol: as §1
# AgNbp2 = target: AgNbp2
# Protocol: as §1
# AgRvs167 = target: AgRvs167
# Protocol: as §1
# AgSho1 = target: AgSho1
# Protocol: as §1
# AgSla1-D1-D2 = target: AgSla1-D1-D2
# Protocol: as §1
# AgSla1-D3 = target: AgSla1-D3
# Protocol: as §1
# CaAbp1-D1 = target: CaAbp1-D1
# Protocol: as §1
# CaAbp1-D2 = target: CaAbp1-D2
# Protocol: as §1
# CaBbc1 = target: CaBbc1
# Protocol: as §1
# CaBem1-D1 = target: CaBem1-D1
# Protocol: as §1
# CaBzz1-D1 = target: CaBzz1-D1
# Protocol: as §1
# CaBzz1-D2 = target: CaBzz1-D2
# Protocol: as §1
# CaCyk3 = target: CaCyk3
# Protocol: as §1
# CaFus1 = target: CaFus1
# Protocol: as §1
# CaHof1 = target: CaHof1
# Protocol: as §1
# CaHse1 = target: CaHse1
# Protocol: as §1
# CaLsb1 = target: CaLsb1
# Protocol: as §1
# CaLsb4 = target: CaLsb4
# Protocol: as §1
# CaMyo5 = target: CaMyo5
# Protocol: as §1
# CaNbp2 = target: CaNbp2
# Protocol: as §1
# CaRvs167 = target: CaRvs167
# Protocol: as §1
# CaRvs167-3 = target: CaRvs167-3
# Protocol: as §1
# CaSho1 = target: CaSho1
# Protocol: as §1
# CaSla1-D1-D2 = target: CaSla1-D1-D2
# Protocol: as §1
# CaSla1-D3 = target: CaSla1-D3
# Protocol: as §1
# ScAbp1 = target: ScAbp1
# Protocol: as §1
# ScBbc1 = target: ScBbc1
# Protocol: as §1
# ScBem1-D1 = target: ScBem1-D1
# Protocol: as §1
# ScBzz1-D1 = target: ScBzz1-D1
# Protocol: as §1
# ScBzz1-D2 = target: ScBzz1-D2
# Protocol: as §1
# ScCyk3 = target: ScCyk3
# Protocol: as §1
# ScFus1 = target: ScFus1
# Protocol: as §1
# ScHof1 = target: ScHof1
# Protocol: as §1
# ScHse1 = target: ScHse1
# Protocol: as §1
# ScLsb1 = target: ScLsb1
# Protocol: as §1
# ScLsb2 = target: ScLsb2
# Protocol: as §1
# ScLsb3 = target: ScLsb3
# Protocol: as §1
# ScLsb4 = target: ScLsb4
# Protocol: as §1
# ScMyo3 = target: ScMyo3
# Protocol: as §1
# ScMyo5 = target: ScMyo5
# Protocol: as §1
# ScNbp2 = target: ScNbp2
# Protocol: as §1
# ScPex13 = target: ScPex13
# Protocol: as §1
# ScRvs167 = target: ScRvs167
# Protocol: as §1
# ScSho1 = target: ScSho1
# Protocol: as §1
# ScSla1-D1-D2 = target: ScSla1-D1-D2
# Protocol: as §1
# ScSla1-D3 = target: ScSla1-D3
# Protocol: as §1
# SpAbp1-D1 = target: SpAbp1-D1
# Protocol: as §1
# SpBbc1 = target: SpBbc1
# Protocol: as §1
# SpBzz1-D1 = target: SpBzz1-D1
# Protocol: as §1
# SpBzz1-D2 = target: SpBzz1-D2
# Protocol: as §1
# SpCyk3 = target: SpCyk3
# Protocol: as §1
# SpHof1 = target: SpHof1
# Protocol: as §1
# SpHof1-2 = target: SpHof1-2
# Protocol: as §1
# SpHof1-3 = target: SpHof1-3
# Protocol: as §1
# SpHse1 = target: SpHse1
# Protocol: as §1
# SpLsb1 = target: SpLsb1
# Protocol: as §1
# SpLsb4 = target: SpLsb4
# Protocol: as §1
# SpMyo1 = target: SpMyo1
# Protocol: as §1
# SpNbp2 = target: SpNbp2
# Protocol: as §1
# SpPex13 = target: SpPex13
# Protocol: as §1
# SpRvs167 = target: SpRvs167
# Protocol: as §1
# SpSla1-D1-D2 = target: SpSla1-D1-D2
# Protocol: as §1
# SpSla1-D3 = target: SpSla1-D3
# Protocol: as §1
binder,measurement,setting,value
KTKQQKPAIPQKKSF,SPOT peptide array binding signal intensity,AgAbp1,2190
same,SPOT peptide array binding signal intensity,AgBbc1,16.5
same,SPOT peptide array binding signal intensity,AgBem1-D1,7
same,SPOT peptide array binding signal intensity,AgBzz1-D1,73
same,SPOT peptide array binding signal intensity,AgBzz1-D2,21
same,SPOT peptide array binding signal intensity,AgCyk3,≤ 0
same,SPOT peptide array binding signal intensity,AgFus1,≤ 0
same,SPOT peptide array binding signal intensity,AgHof1,35.5
same,SPOT peptide array binding signal intensity,AgHse1,≤ 0
same,SPOT peptide array binding signal intensity,AgLsb1,≤ 0
same,SPOT peptide array binding signal intensity,AgLsb4,1.5
same,SPOT peptide array binding signal intensity,AgMyo5,4
same,SPOT peptide array binding signal intensity,AgNbp2,14
same,SPOT peptide array binding signal intensity,AgRvs167,0.333
same,SPOT peptide array binding signal intensity,AgSho1,≤ 0
same,SPOT peptide array binding signal intensity,AgSla1-D1-D2,17
same,SPOT peptide array binding signal intensity,AgSla1-D3,19.5
same,SPOT peptide array binding signal intensity,CaAbp1-D1,4040
same,SPOT peptide array binding signal intensity,CaAbp1-D2,6440
same,SPOT peptide array binding signal intensity,CaBbc1,149
same,SPOT peptide array binding signal intensity,CaBem1-D1,3
same,SPOT peptide array binding signal intensity,CaBzz1-D1,742
same,SPOT peptide array binding signal intensity,CaBzz1-D2,584
same,SPOT peptide array binding signal intensity,CaCyk3,2
same,SPOT peptide array binding signal intensity,CaFus1,≤ 0
same,SPOT peptide array binding signal intensity,CaHof1,2
same,SPOT peptide array binding signal intensity,CaHse1,1.75
same,SPOT peptide array binding signal intensity,CaLsb1,≤ 0
same,SPOT peptide array binding signal intensity,CaLsb4,≤ 0
same,SPOT peptide array binding signal intensity,CaMyo5,1.5
same,SPOT peptide array binding signal intensity,CaNbp2,≤ 0
same,SPOT peptide array binding signal intensity,CaRvs167,2.33
same,SPOT peptide array binding signal intensity,CaRvs167-3,1.5
same,SPOT peptide array binding signal intensity,CaSho1,≤ 0
same,SPOT peptide array binding signal intensity,CaSla1-D1-D2,1260
same,SPOT peptide array binding signal intensity,CaSla1-D3,≤ 0
same,SPOT peptide array binding signal intensity,ScAbp1,1480
same,SPOT peptide array binding signal intensity,ScBbc1,3
same,SPOT peptide array binding signal intensity,ScBem1-D1,15
same,SPOT peptide array binding signal intensity,ScBzz1-D1,37
same,SPOT peptide array binding signal intensity,ScBzz1-D2,19.5
same,SPOT peptide array binding signal intensity,ScCyk3,≤ 0
same,SPOT peptide array binding signal intensity,ScFus1,≤ 0
same,SPOT peptide array binding signal intensity,ScHof1,7.75
same,SPOT peptide array binding signal intensity,ScHse1,54.5
same,SPOT peptide array binding signal intensity,ScLsb1,4
same,SPOT peptide array binding signal intensity,ScLsb2,≤ 0
same,SPOT peptide array binding signal intensity,ScLsb3,328
same,SPOT peptide array binding signal intensity,ScLsb4,≤ 0
same,SPOT peptide array binding signal intensity,ScMyo3,19
same,SPOT peptide array binding signal intensity,ScMyo5,4.75
same,SPOT peptide array binding signal intensity,ScNbp2,≤ 0
same,SPOT peptide array binding signal intensity,ScPex13,0.75
same,SPOT peptide array binding signal intensity,ScRvs167,4.67
same,SPOT peptide array binding signal intensity,ScSho1,3
same,SPOT peptide array binding signal intensity,ScSla1-D1-D2,213
same,SPOT peptide array binding signal intensity,ScSla1-D3,7.25
same,SPOT peptide array binding signal intensity,SpAbp1-D1,1420
same,SPOT peptide array binding signal intensity,SpBbc1,2.5
same,SPOT peptide array binding signal intensity,SpBzz1-D1,256
same,SPOT peptide array binding signal intensity,SpBzz1-D2,2
same,SPOT peptide array binding signal intensity,SpCyk3,≤ 0
same,SPOT peptide array binding signal intensity,SpHof1,0.5
same,SPOT peptide array binding signal intensity,SpHof1-2,5.75
same,SPOT peptide array binding signal intensity,SpHof1-3,134
same,SPOT peptide array binding signal intensity,SpHse1,3.75
same,SPOT peptide array binding signal intensity,SpLsb1,5.5
same,SPOT peptide array binding signal intensity,SpLsb4,22.5
same,SPOT peptide array binding signal intensity,SpMyo1,5
same,SPOT peptide array binding signal intensity,SpNbp2,≤ 0
same,SPOT peptide array binding signal intensity,SpPex13,≤ 0
same,SPOT peptide array binding signal intensity,SpRvs167,1
same,SPOT peptide array binding signal intensity,SpSla1-D1-D2,3
same,SPOT peptide array binding signal intensity,SpSla1-D3,1
